Compounds without any hit were thinned out: in the full panel of roughly 83,000, 20% have a hit.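 How to read the values: 0–100, growth inhibition (40 = 60% inhibited); 0, no net growth; -100 to 0, cell death (-40 = 40% of starting cells died; -100 = all dead).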 Active and inactive are the calls of the source. How the source made its calls: active means growth percent below 10; inactive means the rest.

In this assay the test system is CAKI-1 renal. Nature of the assay: NCI-60 one-dose screen, 48 h (100 = growth as untreated, 0 = no growth, -100 = all killed). Conditions: 10 µM.
Consider `COc1ccc(C2c3sc4ccc(C)cc4c3Oc3nc(N)nc(N)c32)cc1` (stereo not drawn), for which the growth was 63.3% (inactive). For the compound `Cc1cc(N=C2NC(=O)S/C2=C\c2ccc(F)cc2)n[nH]1`, the growth was 21.2% (inactive).

For the compound `Cn1cc(-c2nnc(N)nc2-c2c[nH]c3ccccc23)c2cc(Br)cnc21`, the growth is 24.3% (inactive).

As for `O=C(CC(=O)Nc1ccc(Oc2ncnc3scc(Nc4n[nH]c(=S)s4)c23)cc1)Nc1ccc(Cl)cc1`, the growth is 62.9% (inactive). For `O=C1NC2C=CC=CC2/C1=C1/SC(=S)N(C2CC(=O)N(c3ccc(Br)cc3)C2=O)C1=O` (stereo not drawn), the growth is 77.1% (inactive). As to `CC1(C)CC(=O)C2=C(C1)N(Cc1ccc(C(=O)O)cc1)C1=C(C(=O)CC(C)(C)C1)C2c1ccc(Cl)cc1`, the growth is 90.5% (inactive). The result for `Cc1ccc2c(c1)C(=O)/C(=C/c1ccc([N+](=O)[O-])cc1)S2` reads 61.9% (inactive); that for `O=C(Nc1ccc(OCc2ccc(Cl)cc2)cc1)Nc1ccc(Cl)c(C(F)(F)F)c1`, 1.19% (active). The result for `Cn1cc(-c2nc(N)nnc2-c2c[nH]c3ccccc23)c2cc(Br)cnc21` reads 11.9% (inactive); that for `O=C(CSc1nc2ccccc2c(=O)n1-c1ccc(Cl)cc1)Nc1ccc(-c2nc3ccccc3[nH]2)cc1`, -67.9% (active). As to `Cc1ccc2c(c1)C(=O)/C(=C/c1c[nH]c3ccccc13)S2`, the growth is 37.1% (inactive). On to `COc1cccc(O)c1/C=C1\SCc2cc3c(OC)cccc3[o+]c21`, for which the growth was 96.8% (inactive).

Regarding `COc1cc(C2CC(c3ccc(Oc4ccc(Cl)cc4)cc3)=NN2c2nc(-c3ccc(Cl)cc3)c(C#N)c(N3CCOCC3)n2)cc(OC)c1OC` (stereo not drawn), the growth was 79% (inactive).

For the origin of these results see PubChem BioAssay (NCI).
